The whole screen tested about 370,000 compounds, of which about 5,400 (1.5%) were called active.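 How the source made its calls: active means activation above the mean of all tested compounds plus 3 SD (cut at about 5.5% in these data); inactive means the rest.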 This excerpt belongs to a sample that is enriched for actives.

The assay deals with DAF-12 nuclear receptor (Haemonchus contortus). The experiment in a line: H. contortus DAF-12 nuclear receptor activators, primary screen, cell-based, luminescence, HEK293, lit1-tk-luc reporter (AID 652067).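 Further: 100% = response to 3 µM Δ7-dafachronic acid high control.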 The conditions noted are these: HEK293 hcDAF-12 lit1-tk-luc reporter, at 6.8 µM, stronger effect = higher value, 0% DMSO, 100% Δ7-dafachronic acid.
For the molecule `CC(C)C(=O)Nc1c(C(=O)c2ccc(F)cc2)oc2ccccc12`, the activation is -1.93% (inactive). The figure for `CCOC(=O)/C=C/CN(C(=O)OC(C)(C)C)S(=O)(=O)N1CC=CC1` is -0.7% (inactive). Regarding `O=C(O)c1c(NC(=O)N2CCCC2)sc2c1CCCC2`, the activation was -0.22% (inactive). To `CN(CC(=O)Nc1ccc(Cl)cc1)CC(=O)Nc1cccc2ccccc12` belongs -0.93% (inactive); to `CCOc1ccc(C2c3[nH]c4ccccc4c3CCN2Cc2cn(CC)nc2C)cc1` (configuration not stated), 6.76% (active).

Consider `CC(=O)NC(c1cccc(F)c1)c1nc(-c2cccc(F)c2)cs1` (configuration not stated), for which the activation was -0.83% (inactive). To `O=C1NC(Nc2nc3ccccc3s2)(C(F)(F)F)C(=O)N1C1CCCCC1` (configuration not stated) belongs 2.82% (inactive); to `COC(=O)C1CN(CC(C)C)CCS(=O)(=O)N1Cc1ccc(F)cc1` (configuration not stated), -1.55% (inactive). Regarding `COc1ccc(-c2cn3ccc(C)cc3n2)cc1`, the activation was 7.15% (active).

In the case of `Cc1c(Cl)cccc1NC(=O)NCc1ccc(C)n1C`, the activation is 6.25% (active). To `COC(=O)[C@]12C[C@H](CC(=O)N3CCN(C(=O)C4CC4)CC3)C(=O)N(Cc3ccc4c(c3)OCO4)C1=C[C@H](C(C)(C)C)O[C@@H]2C` belongs -0.45% (inactive); to `CN1CCOC1c1ccc(C2OCCN2C)cc1` (configuration not stated), -0.23% (inactive). The figure for `O=C(CCCCCN1C(=O)C2C3C=CC(C3)C2C1=O)Nc1ccccc1` (configuration not stated) is -1.48% (inactive).

`COC(=O)C1CN(CCc2ccccc2)CCS(=O)(=O)N1Cc1ccc(F)cc1` (configuration not stated): the activation was 1.33% (inactive).

On to `c1ccc2[nH]c(-c3nc4ccccc4[nH]3)nc2c1`, for which the activation is 11.1% (active). Turning to `CC(C)c1ccc(/C=C2\NC(=O)NC2=O)cc1`, the activation is -2.26% (inactive). Consider `CC(=O)n1c(C=Nc2ccccc2)c(O)c2ccccc21`, for which the activation is 7.8% (active). To `CCSc1nnc(-c2cc3c(s2)-c2ccccc2CC3)o1` belongs 2.59% (inactive); to `COc1cccc(/C=C/C(=O)Nc2ccc3c(c2)OCCO3)c1`, 3.26% (inactive). To `COc1ccc(CNC(=O)c2ccc3oc(C(C)C)nc3c2)cc1` belongs 6.74% (active). To `COc1cccc(C(=O)Nc2cc3c(cc2Br)OCCCO3)c1` belongs 3.75% (inactive); to `COc1ccc(-n2c(COc3ccc(C)cc3)nnc2SCC(=O)Nc2ccc(Oc3ccccc3)cc2)cc1`, -2.93% (inactive). With `CC(=O)O[C@@]1(C(C)=O)CCC2[C@H]3C=C(C)C4=CC(=O)CC[C@@]4(C)C3CC[C@]21C` (some centres not stated), the activation is -1.02% (inactive). The figure for `O=C(/C=C/c1cccs1)NCc1cccnc1` is -0.87% (inactive); for `O=C(N/N=C/c1cc([N+](=O)[O-])ccc1O)/C(=C\c1cccs1)NC(=O)c1ccccc1` it is 2.67% (inactive); for `Brc1ccc2nc(N3CCCC3)sc2c1` it is 9.08% (active). `Cc1nn(CCOc2ccccc2)c(=O)n1-c1ccccc1F`: the activation was 6.6% (active). With `Cc1ccc(NC(=O)c2cc(C)nn2-c2ccccc2)c(C)c1`, the activation is -2.18% (inactive). The figure for `Brc1ccc(C2CC(c3ccccc3)=Nc3ccccc3N2)cc1` (configuration not stated) is 4.68% (inactive); for `CCn1c(SC)nc(O)c(C(c2ccc(OC)c(O)c2)c2c(O)nc(SC)n(CC)c2=O)c1=O` it is -1.4% (inactive); for `COc1ccc(-n2nnnc2SCC(=O)NCc2cccs2)cc1` it is -2.07% (inactive).

On to `O=C(OCC(=O)N1CCOCC1)c1ccc2ccccc2c1`, for which the activation was 0.31% (inactive). Regarding `Cc1sc2nc(SCC(=O)c3ccc(O)c(O)c3)n(Cc3ccco3)c(=O)c2c1C`, the activation was -0.45% (inactive).

As to `COc1cccc(-c2nc3cc(C)ccc3o2)c1`, the activation was 14.7% (active). To `COCCNC(=O)c1ccccc1-c1nc(-c2ccccc2Cl)no1` belongs 2.6% (inactive); to `Brc1ccc(COCCc2cn(Cc3ccccc3)c3ccccc23)cc1`, -0.22% (inactive); to `CCCCC(=O)N[C@@H]1CC[C@@]23CCCN2C(=O)CCC[C@H]3[C@H]1C`, 0.2% (inactive). To `Cc1ccccc1NC(=O)CCOc1ccccc1` belongs 0.95% (inactive); to `CC1=NCCN1S(=O)(=O)c1ccc(Br)c(C)c1`, -1.01% (inactive); to `CN(CCc1ccccc1)C(=O)Cn1nc(-c2ccccc2)ccc1=O`, -1.21% (inactive).

For `Clc1cccc2c1C1CC2CCN1Cc1ccccc1` (configuration not stated), the activation was -1.68% (inactive). The figure for `CCc1c(-c2ccccc2OC)ncn1CCc1ccccc1OC` is -2.85% (inactive); for `C/C(=N/NC(=O)c1ccc(Br)o1)c1ccc(C)o1` it is 8.8% (active). The figure for `O=C1Nc2ccccc2OC1CC(=O)N1CCCCCCC1` (configuration not stated) is 1.16% (inactive). In the case of `Clc1ccc(C(Cn2ccnc2)OCc2ccsc2Cl)c(Cl)c1` (configuration not stated), the activation was -3.27% (inactive). Regarding `C=C(C)C#CC(Cc1ccccc1)NCC1CC1` (configuration not stated), the activation was -1.73% (inactive). To `Nc1nc(Nc2ccccc2F)nc(NC2CCCCC2)c1[N+](=O)[O-]` belongs -1.49% (inactive); to `Cc1ccc(NC(=O)CN2CCc3ccccc3C2)cc1C`, -0.52% (inactive); to `O=C(NCCc1c[nH]c2ccccc12)OCc1cn(-c2c(F)cccc2F)nn1`, 3% (inactive). On to `O=C(Nc1ccccc1N1CCN(C(=O)c2ccccc2)CC1)c1ccco1`, for which the activation was -1.91% (inactive).

As for `CCn1c(SCC(=O)Nc2ccc3c(c2)OCCO3)nnc1C(C)C`, the activation is -0.69% (inactive). To `c1ccc2sc(NN=C3CCCC3)nc2c1` belongs 9.02% (active). To `CCc1cc2c(=O)c(-c3nc4ccccc4n3C)c(CCCC(=O)O)oc2cc1OC(=O)C(C)(C)C` belongs -0.74% (inactive); to `COC(=O)Cc1nnn2c1[C@H](C)[C@H](c1ccccc1[N+](=O)[O-])OCC2`, -0.26% (inactive); to `COc1cccc(-c2cc3nc(NCCOc4ccccc4Cl)n(C)c(=O)c3s2)c1`, -0.41% (inactive). With `Cc1cccc(N2CCN(Cc3c(C)n(C)n(-c4ccccc4)c3=O)CC2)c1C`, the activation is -2.12% (inactive). As to `O=S1(=O)c2c(cccc2N2CCCC2)O[C@H](COCc2ccccc2)CN1C1CC1`, the activation is -1.28% (inactive).

With `COc1ccc2nc(SCc3ccccc3)nc(C)c2c1`, the activation is 7.19% (active). To `O=C(Nc1ccc([N+](=O)[O-])cc1)OCCc1ccccn1` belongs 1.17% (inactive). The figure for `O=C(NCc1ccc(Cl)cc1)C1CCCN(c2nc3ccccc3o2)C1` (configuration not stated) is -2.71% (inactive). The figure for `O=C(CSc1nc2ccccc2n1Cc1ccccc1)NNC(=S)Nc1ccccc1` is -1.89% (inactive). In the case of `COc1ccc(CN2C(=O)N3Cc4cc(OC)ccc4C3CS2(=O)=O)cc1` (configuration not stated), the activation is -4.29% (inactive). Turning to `CCCN1C(=O)c2[nH]nc(-c3ccccc3)c2C1c1ccccc1` (configuration not stated), the activation was -1.32% (inactive). Take `Cc1cc(C)nc(Nc2n[nH]c(-c3ccccc3N)n2)n1`: the activation is 8.9% (active). Turning to `Cc1nn2c(c1-c1ccccc1)N=C(c1ccco1)CC2c1ccccc1` (configuration not stated), the activation was -0.56% (inactive). The figure for `CCc1ccc2[nH]c(=O)c(Cc3ccccc3)c(O)c2c1` is 0.62% (inactive). Consider `COc1cccc(C2c3[nH]c4ccccc4c3CCN2Cc2cccc(C)n2)c1` (configuration not stated), for which the activation was 3.77% (inactive).

With `CC(C)N(Cc1ccccc1)C(=O)COC(=O)c1cnccn1`, the activation was -0.24% (inactive). To `O=S(=O)(c1cccs1)N1CCCc2nc(-c3ccc(Br)cc3)ccc21` belongs -0.17% (inactive); to `COc1ccc(C2CC=C(C(=O)O)C(c3ccccc3F)N2S(=O)(=O)c2ccc(C)cc2)cc1OC` (configuration not stated), -1.61% (inactive). To `c1ccc(-n2ncc3c(N4CCCC4)ncnc32)cc1` belongs 6.43% (active).

As to `O=S1(=O)c2ccc(Br)cc2-n2nncc2CN1Cc1cccc(Cl)c1`, the activation was 0.57% (inactive). For `Cc1ccc(N2C(=O)C(NC(=O)c3c(F)cccc3F)(C(F)(F)F)C3=C2CC(C)(C)CC3=O)cc1` (configuration not stated), the activation was -1.79% (inactive). Turning to `CC(C)c1cc(C(=O)O)on1`, the activation was -0.85% (inactive). In the case of `O=C(O)c1[nH]c2ccccc2c1C(c1cccc(O)c1)c1c(C(=O)O)[nH]c2ccccc12`, the activation was 6.89% (active).

As for `Cc1ccc(OCc2nnc(SC3CCc4ccccc4C3=O)n2C)cc1` (configuration not stated), the activation is 1.15% (inactive). As for `O=C(OCC#CCSc1nnc(-c2ccco2)o1)c1ccc(F)cc1`, the activation was -1.32% (inactive). The figure for `CC(CNC(=O)c1ccc(Br)o1)NC(=O)c1ccc(Br)o1` (configuration not stated) is -0.92% (inactive).

In the case of `CC(C)c1ccc(C=NNc2ccc([N+](=O)[O-])cn2)cc1`, the activation was 9.24% (active). The figure for `COc1cccc(NC(=O)COC(=O)c2ccc3ccccc3n2)c1` is 4.16% (inactive); for `COc1cccc(N(C(=O)CNC(=O)c2ccco2)C(C(=O)NC2CCCCC2)c2cccnc2)c1` (configuration not stated) it is -0.65% (inactive); for `COC(=O)[C@]12C[C@H](CC(=O)NCc3ccc(C)o3)C(=O)N(CCC3=CCCCC3)C1=C[C@H](C(C)(C)C)O[C@@H]2C` it is 0.28% (inactive). As to `COc1ccc(CNS(=O)(=O)c2cc(Br)ccc2Br)cc1`, the activation is -0.97% (inactive). Turning to `Cn1c(CNc2nc(-c3ccccc3)cs2)nnc1SCC(=O)c1ccccc1`, the activation was -0.8% (inactive).

For `CC(=O)OC12CCCN(C1)/C(=C/c1ccncc1)C2` (configuration not stated), the activation is -0.38% (inactive). Regarding `CCc1ccccc1NC(=O)NCCN1CCCCC1`, the activation was -0.86% (inactive). To `Cn1ccnc1SCC(=O)Nc1ccc2c(c1)OCCO2` belongs 6.79% (active).

Values taken from PubChem BioAssay AID652067 (The Scripps Research Institute Molecular Screening Center, 2013).
